Common to all, as to assay: NCI-60 one-dose screen, 48 h (100 = growth as untreated, 0 = no growth, -100 = all killed)
Common to all, as to details: 10 µM

In test [1] the test system is K-562 leukemia.
The subject of test [2] is MALME-3M melanoma.
For test [3], the system named is MDA-MB-231 breast.
The test system of test [4] is RXF 393 renal.
Test [5] relates to SF-268 CNS.
Test [6] relates to SF-295 CNS.
Test [7] has as its system SF-539 CNS.
The test system of test [8] is UACC-257 melanoma.
The subject of test [9] is M14 melanoma.
Test [10] has as its system HCT-15 colon.
The subject of test [11] is HT29 colon.
For test [12], the system named is SNB-75 CNS.
For test [13], the system named is SNB-19 CNS.
Test [14] concerns U251 CNS.
Test [15] has as its system PC-3 prostate.
Test [16] deals with SK-MEL-5 melanoma.
Test [17] deals with UACC-62 melanoma.
The test system of test [18] is LOX IMVI melanoma.
Test [19] deals with SK-MEL-28 melanoma.
Test [20] deals with SK-MEL-2 melanoma.

About 83,000 compounds went through this panel and 20% of them were active in at least one assay; those are over-represented in the sample as a whole.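 Cells were grown in 96-well plates and exposed to the test compound at a single concentration for 48 hours; results are reported as percent growth, with values below 10 considered active.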 Unmarked numbers belong to inactive results. The source made the active and inactive calls.

Here are results for eight molecules from PubChem BioAssay (NCI).

Consider `COc1ccc(C2=Nc3c(C)nn(-c4ccccc4)c3NC(c3ccc(Oc4ccnc5cc(Cl)ccc45)c(OC)c3)C2)cc1` (centres undefined), for which the growth in test [1] is 62.2%; in test [2], 95.6%; in [3] it was 58%; in test [4], 80.4%; in test [5], 78.8%; in test [6], 93.1%. For the same molecule, the growth in [7] was 92.2%; in test [8], 98.3%; in [9], 95.1%; in test [10], 62.9%; in test [11], 56.2%; in test [12], 62.3%. Besides, the growth was 78.6% in [13]; 86.7% in [14]; 54.8% in test [15]; 89.4% in [16]; 75.9% in test [17]; 89.3% in test [18]. In addition, the growth in [19] is 95.1%; in test [20], 90.9%.
Consider `CCN1CCCC1CNC(=O)c1ncc(-c2ccc(C(F)(F)F)cc2)c(NC2CCCCCC2)n1` (centres undefined), for which the growth in test [1] is 8.32% (active); in test [2], 54%; in [3], 67.3%; in [4], 74.1%; in test [5], 86.8%; in [6] it was 69.3%. The growth in test [7] was 94.7%; in test [8], -46.2% (active); in test [9], 26.1%; in test [10], 90.8%; in test [11], 11.7%; in [12], 74.3%. In addition, the growth is 85.2% in test [13]; 52.7% in test [14]; 58.4% in test [15]; 45.2% in [16]; 78.3% in test [17]; 87.1% in [18]. Further, the growth in [19] is 81.5%.
For the molecule `COc1cc(-c2cc(/C=C/C(=O)c3ccc(F)c(F)c3)[nH]n2)cc(OC)c1OC`, the growth in test [1] was 29.8%; in test [2], 72.5%; in test [3] it was 49.7%; in test [4], 76.9%; in test [5], 61.7%; in [6], 10.4%. The growth is 65.6% in test [7]; 80.8% in test [8]; 67.9% in [9]; 46.6% in test [10]; 53.7% in test [11]; 56.7% in test [12]. Moreover, the growth in [13] was 67.8%; in test [14], 41.5%; in test [15] it was 11.7%; in test [16] it was 75.6%; in test [17], 51.4%; in [18], 55.9%. In addition, the growth was 73.4% in [19] and 83.1% in [20].
Regarding `COc1ccc(-c2cc(-c3cccc(NS(C)(=O)=O)c3)nc(N)c2C#N)cc1`, the growth in test [1] is 14.3%; in test [2] it was 2.95% (active); in [3], 30.4%; in test [4] it was 16.3%; in [5] it was 29.9%; in test [6] it was 0.458% (active). Further, the growth is 5.27% (active) in test [7]; 79.1% in test [8]; 6.36% (active) in [9]; 30.5% in test [10]; 8.45% (active) in test [11]; -6.31% (active) in test [12]. The growth is 42.1% in test [13]; 28.5% in test [14]; 9.4% (active) in [15]; 13.6% in test [16]; 39.9% in [17]; 44.8% in [18]. The values for the growth in test [19] and in test [20] were 66% and 49.8%, respectively.
For the molecule `COc1ccc(-c2nc(-c3nc4ccc(OC)cc4[nH]3)cc3c2[nH]c2ccccc23)cc1`, the growth in test [1] is 16.2%; in test [2] it was 58.6%; in test [3] it was 59.5%; in test [4] it was 43%; in [5], 48.8%; in test [6], -13.1% (active). The growth in [7] is 51.6%; in test [8], 70.5%; in [9], 34.7%; in test [10], 28.7%; in test [11], 17.4%; in [12], 67.3%. In addition, the growth was 37.5% in [13]; 14.3% in [14]; 25.8% in test [15]; 49.9% in [16]; 50% in test [17]; 27.2% in [18]. Besides, the growth in test [19] is 47.7%; in [20] it was 11.2%.
Turning to `CC/C(=C(/c1ccc(OCCN(C)C)cc1)c1ccc(OC(=O)CCCCCCCCC(=O)c2c(C)[nH]c(/C=C3\N=C(c4ccc[nH]4)C=C3OC)c2C)cc1)c1ccccc1`, the growth in test [1] is 33.5%; in [2], 68.1%; in [3] it was 11.2%; in [4] it was 69.1%; in [5] it was 71.7%; in test [6], 89%. The growth in test [7] is 83.4%; in test [8], 90.5%; in test [9], 38.6%; in [10] it was 58%; in [11], 25.9%; in test [12], 64.7%. Also, the growth in test [13] was 81.4%; in test [14], 43.5%; in test [15] it was 43%; in [16], 29.3%; in test [17] it was 51.2%; in test [18], 20.8%. Besides, the figures for the growth in test [19] and in [20] were 84.3% and 95.6%, respectively.
With `COc1ccc(-c2csc(NC(=O)CSc3nc(C)c(-c4ccccc4)n3Nc3ccccc3)n2)cc1`, the growth in test [1] is 24.8%; in [2] it was 60.4%; in [3], 65.8%; in test [4] it was 63.9%; in test [5], 44.7%; in [6] it was -9.42% (active). Moreover, the growth is 72.7% in test [7]; 89.3% in [8]; 50.4% in test [9]; 44.2% in [10]; 67.7% in test [11]; 49% in test [12]. The growth is 82.7% in [13]; 61.7% in test [14]; 34% in test [15]; 54.4% in [16]; 47% in test [17]; 36.8% in test [18]. The values for the growth in test [19] and in test [20] were 89.6% and 82%, respectively.
`Cc1cc(=O)n2nnc3c4ccccc4ccc3n12`: the growth was 24.7% in test [1]; 81.2% in test [2]; 71.4% in [3]; 98% in [4]; 84% in [5]; 104% in test [6]. Moreover, the growth in [7] was 82.3%; in test [8], 81.1%; in test [9], 92.4%; in [10] it was 51.4%; in test [11], 85.4%; in test [12], 102%. The growth in test [13] is 94.9%; in test [14], 97%; in [15], 62.5%; in test [16], 88.5%; in test [17], 79.9%; in test [18], 89.3%. The values for the growth in [19] and in test [20] were 98.2% and 113%, respectively.
